# Measured values reported in the supplement of paper PMC6805474.
# Legend:
# [1] = tested on: Schistosoma mansoni schistosomula (LE); experiment: XTT viability relative to DMSO control; higher = more viable (less active); details: 72 h; 10 µM
# Experimental: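 XTT/PMS was then added for a further 24 h (72 h total) and A450 was read. % viability = (sample - heat-killed control)/(DMSO control - heat-killed control) x 100, from duplicate wells in two independent experiments.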
# [2] = tested on: Schistosoma mansoni schistosomula (NMRI); experiment: phenotypic severity score (0-4); higher = more antischistosomal effect, active = 2 or more; details: 10 µM
# [3] = tested on: Schistosoma mansoni schistosomula (Liberian); experiment: drug effect (1 - score/DMSO control score) (fraction); higher = more antischistosomal effect, active = 0.5 or more; extreme values may be limits of the assay; details: 10 µM
# In short: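 Drug effect was calculated by comparing the mean score of the test wells with the mean score of the DMSO wells, and any negative value was set to zero. Duplicate wells of 50 Liberian-strain S. mansoni schistosomula, mechanically transformed from cercariae and pre-incubated at least 12 h, received 10 µM compound in Medium 199 with 5% FCS at 37 °C, 5% CO2, with 0.1% DMSO in the comparison wells. Visual scoring at 10× took place at 24, 48 and 72 h on a quarter-point scale from 3 (normal) to 0 (dead), and a plate counted only if its DMSO wells averaged at least 2.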
# 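Wherever phenotypic severity score (0-4) is given: visual microscopic scoring of shape, motility and density changes versus 0.5% DMSO solvent controls, one point per descriptor, degeneracy or death scored 4, mean of duplicate wells.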
Structure (SMILES),XTT viability [1] [%],phenotypic severity score ([2]; 24 h),phenotypic severity score ([2]; 48 h),phenotypic severity score ([2]; 72 h),drug effect ([3]; 24 h),drug effect ([3]; 48 h),drug effect ([3]; 72 h)
NS(=O)(=O)c1cncc(-c2ccc3nccc(-c4cn[nH]c4)c3n2)c1,98.4,0 (inactive),0 (inactive),0 (inactive),0.135 (inactive),0.111 (inactive),0.312 (inactive)
Cc1cc(C)c2cc(C(=O)NC3CCCCCCC3)[nH]c2c1,124,0 (inactive),1 (inactive),0 (inactive),0.316 (inactive),0.333 (inactive),0.438 (inactive)
CCOc1ccccc1C(=O)Nc1cccc(-c2nc3ncccn3c2C)c1,107,0 (inactive),0 (inactive),0 (inactive),0.0811 (inactive),0.389 (inactive),0.625 (active)
CNc1cc(C)nc(C2CN(C(=O)c3n[nH]c4ccccc34)CCO2)c1 (configuration not stated),123,0 (inactive),0 (inactive),0 (inactive),0.158 (inactive),0.167 (inactive),0.125 (inactive)
c1ccc(-c2cc(N3CCCCC3)c3ccccc3n2)nc1,59.9,1 (inactive),0 (inactive),1 (inactive),0.15 (inactive),0.243 (inactive),0.389 (inactive)
CCc1ccc([C@@H]2C[C@H](C(F)(F)F)n3ncc(C(=O)NCc4ccc(OC)cc4)c3N2)cc1,99.5,1 (inactive),1 (inactive),0 (inactive),0.1 (inactive),0.111 (inactive),0.0556 (inactive)
COc1cccc(-c2cc3c(Nc4cccnc4)nccc3[nH]2)c1,104,0 (inactive),0 (inactive),0 (inactive),0.1 (inactive),0.135 (inactive),0.152 (inactive)
CCOC(=O)NC(=O)c1ccsc1NC(=O)c1nc2ccccc2s1,134,0 (inactive),0 (inactive),0 (inactive),0.0909 (inactive),0.2 (inactive),0.182 (inactive)
CC(C)(C)c1cc(C(=O)N2CCN(c3nccnc3C#N)CC2)n(Cc2ccccc2)n1,120,0 (inactive),0 (inactive),1 (inactive),< 0 (inactive),0.027 (inactive),0.0303 (inactive)
O=C(Nc1c(O)cccc1-c1nc2c(C(=O)O)cccc2o1)c1cc(-c2ccccc2)on1,80.2,0 (inactive),0 (inactive),0 (inactive),0.05 (inactive),0.027 (inactive),0.0303 (inactive)
COc1ccc(-c2cnc3ccc(N4CCCC4)nn23)cc1OC,60.5,2 (active),4 (active),4 (active),0.784 (active),0.944 (active),1 (active)
C[C@H](C(N)=O)N1CCCC[C@H]1c1ccc(OCc2cccc(F)c2)cc1,118,0 (inactive),0 (inactive),0 (inactive),0.05 (inactive),0.0811 (inactive),0.212 (inactive)
Cc1ccc2c(c1C)NC(=O)C21NN=C(c2ccccc2)S1 (configuration not stated),125,2 (active),0 (inactive),0 (inactive),< 0 (inactive),0.135 (inactive),0.222 (inactive)
Cc1ccc2[nH]c3c(NCCN(C)C)ncnc3c2c1,72.5,1 (inactive),0 (inactive),1 (inactive),0.25 (inactive),0.222 (inactive),0.333 (inactive)
Cc1cc(Nc2ccncc2)n2nc(C)c(-c3ccccc3Cl)c2n1,64.9,0 (inactive),0 (inactive),0 (inactive),0.1 (inactive),0.135 (inactive),0.167 (inactive)
O=C(COc1cccc(F)c1)Nc1nc(-c2ccccn2)cs1,68.1,0 (inactive),0 (inactive),0 (inactive),0.0909 (inactive),0.1 (inactive),0.127 (inactive)
Cc1cc(C)cc(COc2ccc3c(C)c(CCC(=O)O)c(=O)oc3c2C)c1,79.3,1 (inactive),1 (inactive),0 (inactive),0.136 (inactive),0.2 (inactive),0.127 (inactive)
CC(C)(C)c1cc(C(=O)Nc2cccnc2)cc(C(=O)Nc2cccnc2)c1,79.8,0 (inactive),0 (inactive),0 (inactive),< 0 (inactive),0.0811 (inactive),0.0556 (inactive)
CC1(COc2ccc(N3CCC(Oc4ccc(OC(F)(F)F)cc4)CC3)cc2)Cn2cc([N+](=O)[O-])nc2O1 (configuration not stated),110,0 (inactive),0 (inactive),0 (inactive),0.158 (inactive),0.111 (inactive),0.0625 (inactive)
CCCNC(=O)N1CCC2(CC1)CC(=O)c1cc(C)ccc1O2,102,0 (inactive),0 (inactive),0 (inactive),0.1 (inactive),0.15 (inactive),0.111 (inactive)
O=C(NC1CC1)c1ccc(N2CCC(Cc3ccccc3)CC2)nc1,91.1,0 (inactive),0 (inactive),0 (inactive),0.1 (inactive),0.0811 (inactive),0.167 (inactive)

Structure (SMILES),XTT viability [1] [%],phenotypic severity score ([2]; 24 h),phenotypic severity score ([2]; 48 h),phenotypic severity score ([2]; 72 h),drug effect ([3]; 24 h),drug effect ([3]; 48 h),drug effect ([3]; 72 h)
Cc1ccccc1C(=O)N1N=C(Nc2ccccc2)SC1(C)C,88.7,1 (inactive),2 (active),0 (inactive),0.0455 (inactive),0.1 (inactive),0.158 (inactive)
NCCCC(N)(C(=O)O)C(F)F (configuration not stated),87.1,0 (inactive),0 (inactive),0 (inactive),0.15 (inactive),0.135 (inactive),0.222 (inactive)
O=C(Nc1ccccc1-c1nc2c(C(=O)O)cccc2o1)c1ccccc1,54.1,0 (inactive),0 (inactive),0 (inactive),0.05 (inactive),0.027 (inactive),0.0303 (inactive)
Nc1ccc(C(=O)Nc2ccc(-c3nc4ccccc4o3)cc2)cc1,64.2,0 (inactive),0 (inactive),0 (inactive),0.0909 (inactive),0.05 (inactive),0.211 (inactive)
COC(=O)Nc1nc2cc(C(=O)c3ccccc3)ccc2[nH]1,71.1,0 (inactive),0 (inactive),0 (inactive),0.15 (inactive),0.189 (inactive),0.278 (inactive)
CCCn1c(CNc2ccccc2O)nc2ccccc21,337,0 (inactive),0 (inactive),0 (inactive),0.136 (inactive),0.2 (inactive),0.182 (inactive)
CS(=O)(=O)c1cccc(-c2cnc3[nH]cc(-c4ccc(CCC(=O)O)cc4)c3c2)c1,86.9,0 (inactive),0 (inactive),0 (inactive),0.227 (inactive),0.6 (active),0.455 (inactive)
CCc1nc2ccc(C(=O)NCc3ccc4c(c3)OCO4)cn2c1N(C)Cc1cccs1,140,0 (inactive),0 (inactive),0 (inactive),< 0 (inactive),0.1 (inactive),0.167 (inactive)
c1ccc(-c2[nH]c3ccccc3c2C(c2ccccn2)N2CCCC2)cc1 (configuration not stated),-3.4,4 (active),4 (active),4 (active),1 (active),1 (active),1 (active)
Cc1cc2ccccc2n1CC(=O)N1CC(C(=O)N2CCCCC2)Oc2ccccc21 (configuration not stated),71.5,0 (inactive),1 (inactive),0 (inactive),0.05 (inactive),0.027 (inactive),0.111 (inactive)
Cc1nc(-c2ccccn2)nc(N2CCC(Cc3ccccc3)C2)c1Cl (configuration not stated),-3.46,0 (inactive),0 (inactive),0 (inactive),0.15 (inactive),0.1 (inactive),0.333 (inactive)
NC(=O)c1cc(-c2ccsc2)ccc1OCCOc1ccccc1,89.5,0 (inactive),0 (inactive),0 (inactive),0.158 (inactive),0.111 (inactive),< 0 (inactive)
CC(C)C(NC(=O)Cc1cccc2ccccc12)C(=O)Nc1cccc(C#N)c1 (configuration not stated),68.8,0 (inactive),0 (inactive),0 (inactive),0.15 (inactive),0.222 (inactive),0.333 (inactive)
CNC(=O)c1cc(S(=O)(=O)N2CCN(c3ccccn3)CC2)cs1,73.4,0 (inactive),0 (inactive),0 (inactive),0.1 (inactive),0.135 (inactive),0.111 (inactive)
NS(=O)(=O)c1cccc(-c2ccc3ncc(N4CCOCC4)nc3c2)c1,116,0 (inactive),0 (inactive),0 (inactive),0.15 (inactive),0.189 (inactive),0.455 (inactive)
NC(CC(=O)c1ccc(Cl)cc1Cl)C(Cl)(Cl)Cl (configuration not stated),69.2,0 (inactive),0 (inactive),0 (inactive),0.0455 (inactive),0.1 (inactive),0.158 (inactive)
O=C1[C@@H](Oc2ccccc2)[C@@H](c2ccc(Cl)cc2)N1CCn1cnc2c(NCc3ccccc3)ncnc21,68.1,3 (active),4 (active),4 (active),0.136 (inactive),0.1 (inactive),0.158 (inactive)
FC(F)(F)c1cnc(Sc2nnc(-c3ccncc3)o2)c(Cl)c1,74,0 (inactive),1 (inactive),2 (active),0.459 (inactive),0.778 (active),0.938 (active)
COc1ccc(-c2onc(C(F)(F)F)c2-c2ccc(Cl)cc2)c(O)c1,0.0885,0 (inactive),0 (inactive),0 (inactive),0.15 (inactive),0.167 (inactive),0.188 (inactive)
O=C(C1CCN(c2nnc(-n3cccc3)s2)CC1)N1CCC(Cc2ccccc2)CC1,103,1 (inactive),1 (inactive),0 (inactive),0.0526 (inactive),0.111 (inactive),< 0 (inactive)
